Only some compounds are listed: those with a hit (about 5.9% of all), similar ones and a draw of the others.
Gal4-VP16 FLuc: VP16 counterscreen qHTS for inhibitors of ROR gamma transcriptional activity | 3.5% of 310,000 active | Potency, µM (top dose mostly 53.6 µM), for inactives: at the top dose activity, negative = inhibition, hits mostly inhibitors | Drosophila S2 Gal4-VP16 UAS-luciferase, luminescence, 20 h;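 also: Gal4-VP16 expression switched on by copper sulfate through the metallothionein promoter; potency is read from the fitted curve at half-maximal effect; nearly all actives have a fitted effect of over 50% in size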
TrxR1 substrate: qHTS Assay for Substrates of Mammalian Selenoprotein Thioredoxin Reductase 1 (TrxR1): qHTS; Thioredoxin reductase 1, cytoplasmic (Rattus norvegicus), O89049; purified TrxR1 substrate turnover, NADPH consumption readout; 0.01% of 390,000 active; Potency, µM (highest dose often 114 µM), for inactives: top-dose activity change, negative = substrate turnover; also: potency is read from the fitted curve at half-maximal effect; nearly all actives have a fitted effect of over 50% in size
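Rat TrxR1, dispensed at 90 nM, was prereduced with 400 uM NADPH (final) for 5 min at ~22 deg C, then incubated with compound 15 min before 400 uM selenite. A first-read NADPH fluorescence drop versus no-compound background flagged substrates.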
rTrxR1 inhibitor: qHTS Assay for Inhibitors of Mammalian Selenoprotein Thioredoxin Reductase 1 (TrxR1): qHTS; Thioredoxin reductase 1, cytoplasmic (Rattus norvegicus), O89049; recombinant rTrxR1, NADPH fluorescence consumption, selenite substrate; Potency, µM (doses to about 114 µM), for the others: at the highest dose activity change, negative = inhibition, hits mostly inhibitors; 1% of 390,000 active; AID 588453, 2011; also: potency is read from the fitted curve at half-maximal effect; nearly all actives have a fitted effect of over 65% in size
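Rat TrxR1 (90 nM in the dispensed reagent) was pre-reduced with 400 uM NADPH for 5 min at room temperature, then incubated with compound for 15 min. After 400 uM selenite was added, NADPH fluorescence (Ex 340/Em 450 nm) was followed for 8 min.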
GALK inhibitor: qHTS Assay for Inhibitors of Human Galactokinase (GALK); Potency, µM (top dose mostly 57.5 µM), for inactives: top-dose activity change, negative = inhibition, most hits filed as inhibitors; Purified GALK, Kinase-Glo residual ATP luminescence; 0.007% of 270,000 active; P51570; also: potency is read from the fitted curve at half-maximal effect
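Compounds were pin-transferred into ATP buffer (35 uM final), then GALK plus galactose (5 nM, 100 uM final) was added. After 1 h at room temperature, Kinase-Glo Plus was added and luminescence read after 10 min.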
Coupling enz: qHTS Assay for Inhibitors of Fructose-1,6-bisphosphate Aldolase from Giardia Lamblia: Coupling assay counterscreen | 0.67% of 290,000 active | activity change, negative = inhibition, % at 58.2 µM, hits read low | AID 2472, 2010 | coupling enzyme system counterscreen, AmpLite Red fluorescence; in the data active = activity change below about -30%
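First, compound is pin-transferred into glyceraldehyde-3-phosphate coupling-enzyme reagent at 57.5 uM final and held 10 min at RT. Next, substrate, coupling system and AmpLite Red are added. After 20 min RT, fluorescence (525/598 nm) is read.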
RORg inh: qHTS for inhibitors of ROR gamma transcriptional activity; Drosophila S2 Gal4-RORgamma UAS-luciferase reporter, 20 h; Potency, µM (doses to about 53.6 µM), inactives show at the highest dose activity change, negative = inhibition, actives largely listed as inhibitors; AID 2551, 2010; 5.4% of 310,000 active; Nuclear receptor ROR-gamma (Mus musculus), P51450; also: potency is read from the fitted curve at half-maximal effect; nearly all actives have a fitted effect of over 60% in size
Target sequence (P51450 whole entry, looked up, the tested form may be a part): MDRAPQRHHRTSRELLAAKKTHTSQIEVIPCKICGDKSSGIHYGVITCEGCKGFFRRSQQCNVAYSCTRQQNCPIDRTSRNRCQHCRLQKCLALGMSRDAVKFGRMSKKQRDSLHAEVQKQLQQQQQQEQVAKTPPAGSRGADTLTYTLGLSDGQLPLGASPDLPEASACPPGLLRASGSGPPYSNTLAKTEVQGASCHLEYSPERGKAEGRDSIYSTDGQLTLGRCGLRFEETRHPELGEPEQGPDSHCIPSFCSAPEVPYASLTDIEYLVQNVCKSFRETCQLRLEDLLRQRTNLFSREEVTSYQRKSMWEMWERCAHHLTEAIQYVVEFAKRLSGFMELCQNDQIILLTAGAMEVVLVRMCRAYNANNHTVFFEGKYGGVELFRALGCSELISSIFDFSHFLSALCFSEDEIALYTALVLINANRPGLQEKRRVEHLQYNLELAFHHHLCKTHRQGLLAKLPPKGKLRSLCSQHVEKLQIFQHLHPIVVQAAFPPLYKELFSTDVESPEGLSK
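Drosophila S2 cells stably expressing Gal4-DBD/mouse RORγ fusion under metallothionein promoter plus UAS-luciferase; compound 1 h, then 700 uM CuSO4 induction for 20 h at ambient temperature; inhibition read as reduced luminescence.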
* = called active by the depositor; u = inconclusive; x = no result shown; [ ] = another dose, or the depositor's remark. Unless noted, calls follow the shape of the dose curve; as a rule, active = well fitted curve in the direction sought with a large enough effect; inconclusive = small, poorly fitted or top-dose-only effect, or another doubt; inactive = no such curve, though single readings can be large; an effect the other way counts as inactive or inconclusive. % is scaled to controls: 0 for no effect and ±100 for the full control effect.

SMILES | Gal4-VP16 FLuc | TrxR1 substrate | rTrxR1 inhibitor | GALK inhibitor | Coupling enz | RORg inh
Cc1ccc2[nH]c3c(c2c1)CC/C(=C/c1ccccc1)C3=O | 6.3µM* | 1% | 9% | -2% | 1 | 4µM*
CCC(C)Cn1c(C)nc2ccccc21 (configuration not stated) | 13µM* | -2% | -7% | 1% | -1 | 13µM*
C#CC(=O)CCC1CCCN1C(=O)OC(C)(C)C (configuration not stated) | x | -3%[57.1 µM] | u | x | x | x
Cc1nc(SCc2nc3c(O)cccc3[nH]2)c2oc3ccccc3c2n1 | x | 6%[57.1 µM] | 2%[57.1 µM] | x | x | x
Cc1ccc2c(C)nc(SC(C(=O)c3ccccc3)c3ccccc3)nc2c1 (configuration not stated) | 20µM* | 1% | 13% | 0% | 5 | u
Cc1cc(C)cc(NC(=S)NCCc2ccc(S(N)(=O)=O)cc2)c1 | u | 8%[57.1 µM] | 7%[57.1 µM] | x | 0 | 10µM*
O=[N+]([O-])c1cccc(C=Nc2cccc3ccccc23)c1O | -16% | 101% | -13% | 0% | -14 | 1.6µM*
COc1ccc(-n2c(-c3ccc(Br)cc3)n[nH]c2=S)cc1 | 2.5µM* | 2% | -7% | -5% | 2 | 2.2µM*
O=C(NC(=S)N1CCN(c2nc(-c3ccccc3)cs2)CC1)c1cncc(Br)c1 | 0.22µM* | -2% | -8% | -4% | 5 | 0.22µM*
C=C(C)COc1ccc(-c2n[nH]c(C)c2Oc2ccccc2OC)c(O)c1 | -16% | -5% | 9% | 0% | -15 | 1.6µM*
COc1ccc(N2CCc3c(C)nc4c(OC)cc(OC)cc4c32)cc1 | -14% | 10% | 5%[57.1 µM] | 1% | -6 | -30%
COc1ccc(CSc2nc3nc(C)cc(C)n3n2)cc1F | 8% | 0% | -7% | 3% | -1 | 16%
CCOC(=O)c1ccc(NC(=O)c2nc[nH]c2C(=O)NCCCNC(=O)c2[nH]cnc2C(=O)Nc2ccc(C(=O)OCC)cc2)cc1 | x | 5% | 23% | x | x | x
Cn1c(=O)c2[nH]c(SCc3ccccn3)nc2n(C)c1=S | 3% | x | x | -6% | 6 | -3%
Cc1cccc(NC(=O)C2CC(=O)N/C(=N/N=C/c3ccco3)S2)c1 (configuration not stated) | 3% | 2% | -2% | 0% | 3 | -31%
O=C1N/C(=N\N=C\c2ccc3ncccc3c2)SC1Cc1ccc(SC(F)F)cc1 (configuration not stated) | u | -5%[57.1 µM] | -7%[57.1 µM] | 0% | 4 | 4%
Cc1cc(=O)n2c3ccccc3n(CC(O)CN3CCCC3)c2c1C#N (configuration not stated) | -9% | 24% | 0% | 6% | -1 | -28%
CCCc1cc(C(=O)N2CCCC(C(=O)c3cccc4ccccc34)C2)n(C)n1 (configuration not stated) | -6% | -1% | 17% | 2% | 2 | u
CCOC(=O)C1=NN(C(=O)c2ccco2)C2(CC2)C1 | 5% | -5% | -6% | 3% | 2 | -4%
CCOC(=O)C1(CCc2ccccc2)CCN(Cc2c(O)cccc2OC)CC1 | -2% | 4%[57.1 µM] | 7%[57.1 µM] | 1% | -3 | 44%
CCOC(=O)c1sc(NC(=O)c2cc3ccccc3o2)nc1C | u | 7% | 8%[57.1 µM] | -2% | 3 | 4µM*
O=C(Oc1ccc2c(=O)c(Oc3ccc4ccccc4c3)coc2c1)c1cccnc1 | -26% | 5% | -12% | 0% | 5 | -27%
Cc1ccccc1C(=O)NC(=S)Nc1ccc(N2CCOCC2)cc1 | u | -12% | 56µM* | 7% | 1 | 20µM*
Brc1ccc(-c2csc(NNC3=NCCCCC3)n2)cc1 | 14µM* | -6% | 10% | 1% | -1 | 7.1µM*
CSc1cccc(NC(=O)CN2CCN(Cc3ccccc3C)S2(=O)=O)c1 | x | -1% | 13% | x | x | x
SMILES | Gal4-VP16 FLuc | TrxR1 substrate | rTrxR1 inhibitor | GALK inhibitor | Coupling enz | RORg inh
CCOC(=O)c1cccc(N2C(=O)c3ccccc3S2(=O)=O)c1 | -15% | -2% | 4% | 2% | -2 | -5%
Cc1ccc(Oc2nc3c(c(=O)n(Cc4ccccc4)c(=O)n3C)n2C)cc1C | x | 6% | 41% | x | x | x
COc1ccc(C(CNC(=O)c2[nH]c(C)c(C(C)=O)c2C)N2CCOCC2)cc1 (configuration not stated) | x | 4% | 19% | x | x | x
O=C(Oc1ccc(Cl)c2cccnc12)C12CC3CC(CC(C3)C1)C2 | 3.2µM* | -3% | -10% | -1% | 0 | 2.2µM*
Cc1cc(/C=C/c2ccc3cc(N(C)C)ccc3[n+]2C)c(C)n1-c1ccccc1 | -79% | x | x | x | -27 | 4.5µM*
O=C(N/N=C/c1sc(N2CCOCC2)nc1-c1ccccc1)c1ccccc1O | 2.8µM* | -7% | -21% | -3% | -1 | 2.2µM*
Fc1ccc(/C=N/NC(=S)Nc2ccc(Cl)cc2)cc1F | 1.4µM* | 1% | 6% | x | -1 | 0.71µM*
CCOC(=O)c1c(C)oc2c1cc(O)c1ccccc12 | 17% | 12%[57.1 µM] | 13%[57.1 µM] | -5% | -14 | -4%
CC(=O)CSc1nnc(-c2ccc3c(c2)OCO3)o1 | 16µM* | 7%[57.1 µM] | 15%[57.1 µM] | 3% | 0 | 13µM*
CC1=NN(C(N)=S)C(=O)C1N=Nc1cccc(Cl)c1C (configuration not stated) | 1µM* | -12% | -9% | 2% | -1 | 0.35µM*
O=C(CCNc1n[nH]c(=O)[nH]c1=O)N/N=C\c1cccc(OCc2ccccc2)c1 | -5% | 3%[57.1 µM] | 21%[57.1 µM] | 0% | -9 | 16%
CCOC(=O)CC1c2cc(OCC)c(OCC)cc2CCN1C(=O)Nc1cccc(Cl)c1 (configuration not stated) | x | 0% | 19% | x | x | x
COc1ccc(CN(CC(=O)NCc2ccccc2)C(=O)CCC(=O)Nc2cc(C)ccn2)cc1 | -12% | 3% | 18% | -3% | 3 | -2%
FC(F)Sc1ccc(NC(=S)NC2CCCCC2)cc1 | u | -1%[57.1 µM] | 0%[57.1 µM] | 3% | 0 | 8.9µM*
CCC(C)n1c(NC(=O)c2ccccc2)c(C#N)c2nc3ccccc3nc21 (configuration not stated) | u | 5%[57.1 µM] | -16%[57.1 µM] | -10% | -49* | 10µM*
BrC(=C\c1ccccc1)/C=N/Nc1ccc2nncn2n1 | 2% | -10% | 18µM* | x | -1 | -24%
CCOC(=O)c1c(C)[nH]c(C)c1C(=O)CSc1nnc(N)s1 | 0% | -2% | 16% | 12% | 4 | -17%
CCOC(=O)C1=NN(C(=O)Cc2ccccc2)C(O)(c2ccc(Cl)cc2)C1 (configuration not stated) | 10µM* | -2% | 6% | 1% | 2 | 5.6µM*
Cn1c(=O)c2c(nc(CN3CCC(Cc4ccccc4)CC3)n2CCN2CCOCC2)n(C)c1=O | 5% | -7% | u | 0% | -1 | -1%
COC1=C(Nc2ccc(C)cc2)C(=O)c2ccccc2C1=O | -8% | -2% | 3% | 3% | -32* | 10%

Screening data deposited in PubChem by National Center for Advancing Translational Sciences (NCATS).
